Screening results as filed in PubChem.
Dicer processing = inhibitors of human Dicer processing of pre-microRNA. Q9UPY3. cat-ELCCA pre-miR-21 Dicer processing, chemiluminescence; hits give high values. z-score at 25 µM. 6% of 47,000 active. AID 1347074; in the data active = z-score above about 3, passing the limit was not always enough;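 also: plate controls were vehicle for no effect and no enzyme for full effect; higher signal means more uncleaved substrate so more Dicer inhibition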
* hit, by the source's call; ! = not active in a repeat. Only a selection was taken, and hits are over-represented in it overall.

SMILES	Dicer processing
C[C@]12CC[C@H](O)C[C@H]1CC[C@@H]1[C@@H]2CC[C@]2(C)[C@@H](C3=CC(=O)OC3)CC[C@]12O	0.23
CCc1ccc(CNCCc2c[nH]c3ccccc23)cc1	-0.52
COc1cccc(CN2CCN(Cc3cc(Br)ccc3O)CC2)c1	3.4*
O=C(O)C1C2c3ccccc3C(c3ccccc32)C1C(=O)O (centres undefined)	-0.48
CN(C(=O)c1ccccc1C(F)(F)F)c1ccc(Cl)cc1C(=O)c1ccccc1	-2.2
Cc1c(C)c(C)c(CCN)c(C)c1C	-0.29
CCOC(=O)C12C(=O)Oc3ccc(Br)cc3C1C2(CC)C(=O)c1ccccc1 (centres undefined)	1.4
COCCOC(=O)C1=C(C)OC(N)=C(C#N)C12C(=O)Nc1ccccc12 (centres undefined)	3.8*
CCCn1c(C)c(C(=O)OCC)c2cc(O)ccc21	6.8*
CCc1ccc(CN2CCN(Cc3cc(Br)ccc3O)CC2)cc1	0.95
Cc1nc2ccccc2c(=O)n1-c1ccc(Br)cc1C(F)(F)F	-1.1
CCOC(=O)c1c(C)n(C2CC2)c2ccc(O)cc12	3.3*
Cc1cc(C)c(NC2=NCCS2)c(C)c1	-0.62
O=C1C(=Cc2ccc(Cl)c(Cl)c2)N2CCC1CC2	0.52
CCc1cc2c(OC(=O)N(C)C)ncnc2s1	0.05
Cc1cc(CN(C)C)c(OC(=O)N(C)C)cc1C	0.46
N#Cc1ccc(NC(=O)c2c(F)cccc2F)cc1C(F)(F)F	1.3
COCc1cc(OC(=O)N(C)C)nc(-c2cccc(C)c2)n1	0.37
CCCN1CCc2cc(O)cc3c2[C@H]1Cc1ccc(O)c(O)c1-3	4.5*
Cc1ccc(NC(=S)N2CCOC2c2cccnc2)cc1Cl (centres undefined)	0.89
Cc1cc(C(C)(C)c2ccc(O)c(C)c2)ccc1O	1.3
CC12CN3CC(C)(CN(C1)C3c1cccnc1)C2=O (centres undefined)	-0.99
CC(C)Sc1nnc(OC(=O)N(C)C)n1-c1cccc(C(F)(F)F)c1	-0.21
O=C(Nc1ccccc1)Nc1cnns1	1.8
NCC(=O)c1ccc(Cl)cc1	0.75
SMILES	Dicer processing
COc1cc(CNCCc2ccc(OC)c(OC)c2)cc(OC)c1	-0.33
CCOC(=O)C1=C(N)OC(c2ccccc2)=C(C(=O)OCC)C12C(=O)Nc1ccccc12 (centres undefined)	-0.71
Cc1cc(Br)c(NC(=O)C(Cl)(Cl)Cl)c(Br)c1	-1.1
CC1CC(O)(c2ccccc2)C(C)CN1C (centres undefined)	3.6*
CC(=O)Nc1ccc(C#N)c(C(F)(F)F)c1	5.6*
Cc1ccc2c(c1)-c1cc(C)nn1C(c1cccnc1)N2 (centres undefined)	1.7
COc1ccc(C2SCC(=O)Nc3c2c(=O)[nH]n3C2CCCC2)cc1OC (centres undefined)	-0.14
CN1CCc2nc(SCc3cccnc3)c(C#N)cc2C1	-2.3
N#CC1=C(N)Oc2c(c(=O)oc3ccccc23)C1c1cccnc1 (centres undefined)	-1.2
Nc1c(C(=O)NCc2ccccc2)c2nc3ccccc3nc2n1Cc1ccco1	-5.2
CC1(C)SCN2C(=S)N(c3ccc([N+](=O)[O-])cc3)C(=O)C21 (centres undefined)	-1.5
C[C@]12CCC3[C@@H](CC[C@@H]4C[C@H](O)CC[C@]34C)[C@@H]1CCC2=O (some centres undefined)	0.03
O=C(CN1CCOCC1)Nc1ccc(Cl)cc1C(=O)c1ccccc1Cl	-0.96
c1ccc(CNCCc2c[nH]c3ccccc23)cc1	3.2*
CN(C)C(=O)Oc1ccc(Br)cc1C(=O)Nc1ccc(F)cc1	4.4*
Cc1ccc(-n2c(/C=C/c3ccc([N+](=O)[O-])o3)nc3ccccc3c2=O)cc1	3*
O=c1c2ccccc2nc(/C=C/c2ccccc2F)n1-c1ccccc1	6*
Fc1ccccc1CCNCc1ccco1	3
CCOC(=O)C1=C(C)OC(N)=C(C#N)C12C(=O)Nc1ccccc12 (centres undefined)	2.2
Fc1cccc(CN2CCN(Cc3ccccc3Cl)CC2)c1	6.4*
O=C(NC1CN2CCC1CC2)c1cc2ccoc2cn1 (centres undefined)	-0.59
CNc1ccc(Br)cc1C(=O)c1ccccc1Cl	-1.3
NCCc1ccc(O)cc1	-1.2
CSC1=NN1c1cc(C)nc(N)n1	0.78
O=S(=O)(c1ccc(Br)cc1)N1CCN2CCC1CC2	0.95
SMILES	Dicer processing
CC1CN=C(Nc2ccc(Cl)cc2)S1 (centres undefined)	-0.11
Oc1ccc(C2(c3ccc(O)cc3)CCCCC2)cc1	3.1*
COc1ccc(Oc2c(C)oc3cc(OC(=O)N(C)C)ccc3c2=O)cc1	0.84
C[C@H](N)[C@H](O)c1ccc(O)c(O)c1	5.6
O=c1c2ccccc2nc(-c2cccnc2)n1-c1ccc(Br)cc1	0.31
CC1(C)CN=C(Nc2cccc(C(F)(F)F)c2)S1	-1.1
CC(C)c1ccc(NC2=NC(C)(C)CS2)cc1	1.9
